Each sequence was assayed against HHATL (assay: pooled miR-30 sensor sort-seq; sequence = guide strand). Details: shRNA.
TTTGGGGCAACCATCGTGCAGA gave a sensor-assay potency score (higher = more potent) of -0.825.
For TAGAAGTTGTACTTGAGCAGGT, the sensor-assay potency score (higher = more potent) was 0.918.
TAGCAAACAGCACATGTCCGGA showed a sensor-assay potency score (higher = more potent) of -0.627.
TACACAGCATACATCCAGGAGC showed a sensor-assay potency score (higher = more potent) of -1.03.
TACACATATTTGCAAAGCCAGT showed a sensor-assay potency score (higher = more potent) of -1.98.
TCAGCCACATCCATCTTCCGGC showed a sensor-assay potency score (higher = more potent) of -0.0987.
With TAGAGTGCGGTGATGCACTTGG the sensor-assay potency score (higher = more potent) was 0.641.
In the case of TTGTACATGATGATGGCCCAGA, the sensor-assay potency score (higher = more potent) is reported as -0.478.
Sequence TTGGCGAACTTGAGGTCGCTGG has a sensor-assay potency score (higher = more potent) of -0.951.
In the case of TTAGCAAACAGCACATGTCCGG, the sensor-assay potency score (higher = more potent) is reported as -0.577.

What follows are sequences tested against HIC1 in the same assay as above. Details: shRNA.
Sequence TTGCGTTGCTGTGCGAACTTGC has a sensor-assay potency score (higher = more potent) of -0.297.
Sequence TTGTAGTCGTCGCCGTCGCCGC has a sensor-assay potency score (higher = more potent) of -1.19.
With TACAGCTCGGCGCAGTGCGTGT the sensor-assay potency score (higher = more potent) was -1.35.
With ATCGTGTCCAGCATCGTCTGCC the sensor-assay potency score (higher = more potent) was -0.128.
TGAGGTTGCGTTGCTGTGCGAA was tested, and the sensor-assay potency score (higher = more potent) was -0.814.
TTCTTGGACAGGTCCAGGCCAC gave a sensor-assay potency score (higher = more potent) of -0.94.
Work on TTGTCGCACGACGCGCAGCGGT yielded a sensor-assay potency score (higher = more potent) of -1.62.
With TTGTAGCTCTTGTCGCACGACG the sensor-assay potency score (higher = more potent) was -1.22.
TTCAGCTGCTCAGAGCTGGGGA gave a sensor-assay potency score (higher = more potent) of -0.306.
TGCTCTTGTAGTCGTCGCCGTC gave a sensor-assay potency score (higher = more potent) of -0.864.
In the case of TAGTCGTCGCCGTCGCCGCCCG, the sensor-assay potency score (higher = more potent) is reported as -0.822.

These sequences were tested against HINT3 in the same assay as above. Details: shRNA.
TAACTGACTACTTACTGAGAAA was tested, and the sensor-assay potency score (higher = more potent) was -1.61.
ATTGACTCTATAAACCAACTTG showed a sensor-assay potency score (higher = more potent) of -0.483.
TATAACTGACTACTTACTGAGA was tested, and the sensor-assay potency score (higher = more potent) was -0.693.
For TTTTCCAACAGTTACCATGTTC, the sensor-assay potency score (higher = more potent) was -0.723.
Work on TATCATATATATAAAATCCTTA yielded a sensor-assay potency score (higher = more potent) of -0.582.
In the case of TTGATTAACAGAATTTGTCTTA, the sensor-assay potency score (higher = more potent) is reported as 0.577.
Work on TTGACTCTATAAACCAACTTGG yielded a sensor-assay potency score (higher = more potent) of -0.569.
With TATCTTTGAAGCAAATTAGGTC the sensor-assay potency score (higher = more potent) was -0.138.
For TTCTACTTGATCTTTCCTTAGA, the sensor-assay potency score (higher = more potent) was -0.545.
Sequence TACCACTTCATGCTGAACCAAG has a sensor-assay potency score (higher = more potent) of -0.805.
TCTTAGGAAACAGACATTCAGA was tested, and the sensor-assay potency score (higher = more potent) was -1.03.
TTTGAAGCAAATTAGGTCCTCA gave a sensor-assay potency score (higher = more potent) of 0.444.

Each sequence was assayed against HIP1R in the same assay as above. Details: shRNA.
For TTGAAGTACAGCATGTCGGAGG, the sensor-assay potency score (higher = more potent) was -0.0916.
With TTGATGGCTTTGCTGATGCTGA the sensor-assay potency score (higher = more potent) was -1.07.
Work on TTCTTGGTGGTTACACTTCGGG yielded a sensor-assay potency score (higher = more potent) of -1.05.
For TACCTCATCTGTCACCTCCAGG, the sensor-assay potency score (higher = more potent) was -0.947.
TTGAACAGGAGCTTGACCGTGT showed a sensor-assay potency score (higher = more potent) of 0.954.
TTGGTGGTTACACTTCGGGGGG was tested, and the sensor-assay potency score (higher = more potent) was -1.01.
With TTGAGGTGGAAGGAGATCTTGG the sensor-assay potency score (higher = more potent) was -0.812.

From the OligoGym collection
Further: reference of the scale not given here.
